# Measured values from ChEMBL document CHEMBL1961873, “Compounds: GSK PKIS; Assays: Nanosyn kinase panel” (2012).
# Experiments:
# [1] = biological target: T1, Serine/threonine-protein kinase D2 (Homo sapiens) (UniProt Q9BZL6); conditions: at 1 µM;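 further: mean value of PRKD2 inhibition, from the GSK PKIS screening panel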
# T1 sequence (whole entry): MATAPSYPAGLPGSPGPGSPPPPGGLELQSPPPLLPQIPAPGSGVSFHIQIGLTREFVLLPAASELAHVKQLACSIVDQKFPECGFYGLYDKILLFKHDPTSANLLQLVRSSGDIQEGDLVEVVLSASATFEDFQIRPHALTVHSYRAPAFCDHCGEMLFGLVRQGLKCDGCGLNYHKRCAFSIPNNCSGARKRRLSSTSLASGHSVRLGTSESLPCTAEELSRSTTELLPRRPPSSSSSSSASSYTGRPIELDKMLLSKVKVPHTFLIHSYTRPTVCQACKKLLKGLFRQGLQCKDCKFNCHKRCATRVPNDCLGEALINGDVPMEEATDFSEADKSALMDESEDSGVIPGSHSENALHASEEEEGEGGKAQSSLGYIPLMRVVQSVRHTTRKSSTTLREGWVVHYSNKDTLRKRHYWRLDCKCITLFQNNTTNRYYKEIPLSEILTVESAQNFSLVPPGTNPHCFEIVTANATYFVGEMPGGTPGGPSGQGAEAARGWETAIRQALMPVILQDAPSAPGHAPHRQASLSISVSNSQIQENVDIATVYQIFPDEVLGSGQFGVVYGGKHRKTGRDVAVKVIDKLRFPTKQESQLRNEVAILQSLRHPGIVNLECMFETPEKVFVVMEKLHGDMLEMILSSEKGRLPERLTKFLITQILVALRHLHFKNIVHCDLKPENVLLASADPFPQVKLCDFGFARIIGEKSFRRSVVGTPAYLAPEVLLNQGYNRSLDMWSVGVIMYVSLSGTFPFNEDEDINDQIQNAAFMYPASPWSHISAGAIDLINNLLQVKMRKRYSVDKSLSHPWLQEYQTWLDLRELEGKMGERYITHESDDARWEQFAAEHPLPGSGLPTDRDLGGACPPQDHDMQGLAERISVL
# [2] = biological target: T2, Serine/threonine-protein kinase D3 (Homo sapiens) (UniProt O94806); conditions: at 0.1 µM
# T2 sequence (whole entry): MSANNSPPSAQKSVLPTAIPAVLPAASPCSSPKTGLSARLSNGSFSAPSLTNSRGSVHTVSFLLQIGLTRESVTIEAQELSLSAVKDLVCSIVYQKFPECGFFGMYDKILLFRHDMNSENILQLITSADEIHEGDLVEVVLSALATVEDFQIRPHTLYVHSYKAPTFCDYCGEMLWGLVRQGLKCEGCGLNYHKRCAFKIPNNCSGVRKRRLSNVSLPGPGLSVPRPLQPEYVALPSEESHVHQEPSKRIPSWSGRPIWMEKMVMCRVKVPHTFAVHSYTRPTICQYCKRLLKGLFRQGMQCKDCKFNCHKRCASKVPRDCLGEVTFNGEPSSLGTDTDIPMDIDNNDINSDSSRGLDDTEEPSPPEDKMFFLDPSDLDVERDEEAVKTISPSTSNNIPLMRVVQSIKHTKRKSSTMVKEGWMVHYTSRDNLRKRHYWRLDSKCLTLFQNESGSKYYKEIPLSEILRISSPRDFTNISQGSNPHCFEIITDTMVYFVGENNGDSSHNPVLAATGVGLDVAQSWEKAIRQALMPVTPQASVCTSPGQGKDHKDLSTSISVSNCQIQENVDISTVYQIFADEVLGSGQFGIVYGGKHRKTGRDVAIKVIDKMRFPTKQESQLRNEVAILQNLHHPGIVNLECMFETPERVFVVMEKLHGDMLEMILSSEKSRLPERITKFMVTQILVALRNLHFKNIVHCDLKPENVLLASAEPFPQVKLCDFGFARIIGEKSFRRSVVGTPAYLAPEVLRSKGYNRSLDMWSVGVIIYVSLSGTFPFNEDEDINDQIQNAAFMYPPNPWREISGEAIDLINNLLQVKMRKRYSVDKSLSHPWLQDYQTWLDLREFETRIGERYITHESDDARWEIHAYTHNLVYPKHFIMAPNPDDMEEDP
# [3] = biological target: T2, Serine/threonine-protein kinase D3 (Homo sapiens); conditions: at 1 µM
# [4] = biological target: T3, cGMP-dependent protein kinase 1 (Homo sapiens) (UniProt Q13976); conditions: at 0.1 µM
# T3 sequence (whole entry): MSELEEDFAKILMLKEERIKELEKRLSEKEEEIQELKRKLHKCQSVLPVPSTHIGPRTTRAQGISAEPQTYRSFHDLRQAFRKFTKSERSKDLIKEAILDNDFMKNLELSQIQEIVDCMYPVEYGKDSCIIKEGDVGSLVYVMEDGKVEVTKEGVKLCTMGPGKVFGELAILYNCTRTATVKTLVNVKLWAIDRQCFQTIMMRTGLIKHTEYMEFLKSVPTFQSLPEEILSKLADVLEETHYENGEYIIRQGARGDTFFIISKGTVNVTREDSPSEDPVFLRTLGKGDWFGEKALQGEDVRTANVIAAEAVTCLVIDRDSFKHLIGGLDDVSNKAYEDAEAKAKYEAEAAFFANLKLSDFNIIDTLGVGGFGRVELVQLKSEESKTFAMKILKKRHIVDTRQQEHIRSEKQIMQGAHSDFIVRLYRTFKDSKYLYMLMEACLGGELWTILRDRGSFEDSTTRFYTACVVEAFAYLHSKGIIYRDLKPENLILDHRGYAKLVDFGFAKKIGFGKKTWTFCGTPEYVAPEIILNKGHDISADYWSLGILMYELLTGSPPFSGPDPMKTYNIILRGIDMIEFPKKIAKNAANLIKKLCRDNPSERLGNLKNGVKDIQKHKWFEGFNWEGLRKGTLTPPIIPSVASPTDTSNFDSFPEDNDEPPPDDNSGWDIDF
# [5] = biological target: T3, cGMP-dependent protein kinase 1 (Homo sapiens); conditions: at 1 µM
# [6] = biological target: T4, cGMP-dependent protein kinase 2 (Homo sapiens) (UniProt Q13237); conditions: at 0.1 µM
# T4 sequence (whole entry): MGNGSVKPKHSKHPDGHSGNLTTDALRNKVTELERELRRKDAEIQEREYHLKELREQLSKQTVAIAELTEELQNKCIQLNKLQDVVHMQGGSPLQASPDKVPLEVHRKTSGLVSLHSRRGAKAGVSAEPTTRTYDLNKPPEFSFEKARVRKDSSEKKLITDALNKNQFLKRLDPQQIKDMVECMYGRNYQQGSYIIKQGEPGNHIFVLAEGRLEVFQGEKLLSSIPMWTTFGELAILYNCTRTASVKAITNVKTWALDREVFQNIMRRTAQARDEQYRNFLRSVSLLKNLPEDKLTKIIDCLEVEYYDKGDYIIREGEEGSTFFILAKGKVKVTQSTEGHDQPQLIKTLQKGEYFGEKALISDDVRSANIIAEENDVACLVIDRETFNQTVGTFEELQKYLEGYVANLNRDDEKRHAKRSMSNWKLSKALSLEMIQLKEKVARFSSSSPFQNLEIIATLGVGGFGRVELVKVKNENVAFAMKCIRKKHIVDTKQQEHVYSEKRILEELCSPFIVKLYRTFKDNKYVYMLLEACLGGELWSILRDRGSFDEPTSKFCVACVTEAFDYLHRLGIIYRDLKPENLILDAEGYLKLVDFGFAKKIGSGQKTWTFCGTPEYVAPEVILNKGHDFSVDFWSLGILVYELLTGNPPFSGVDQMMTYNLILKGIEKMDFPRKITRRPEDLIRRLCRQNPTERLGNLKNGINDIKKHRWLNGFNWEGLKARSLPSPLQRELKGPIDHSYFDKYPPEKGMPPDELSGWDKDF
# [7] = biological target: T4, cGMP-dependent protein kinase 2 (Homo sapiens); conditions: at 1 µM
# [8] = biological target: T5, cAMP-dependent protein kinase catalytic subunit PRKX (Homo sapiens) (UniProt P51817); conditions: at 0.1 µM
# T5 sequence (whole entry): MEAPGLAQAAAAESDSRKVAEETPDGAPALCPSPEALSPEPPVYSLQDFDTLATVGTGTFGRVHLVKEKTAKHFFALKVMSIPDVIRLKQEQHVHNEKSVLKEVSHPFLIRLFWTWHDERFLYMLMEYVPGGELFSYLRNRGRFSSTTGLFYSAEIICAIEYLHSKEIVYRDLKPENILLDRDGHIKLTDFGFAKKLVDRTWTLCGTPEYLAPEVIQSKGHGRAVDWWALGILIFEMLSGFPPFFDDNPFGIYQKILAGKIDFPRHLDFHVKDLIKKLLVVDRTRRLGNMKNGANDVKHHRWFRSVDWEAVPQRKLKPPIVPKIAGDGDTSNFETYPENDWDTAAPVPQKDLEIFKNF
# [9] = biological target: T5, cAMP-dependent protein kinase catalytic subunit PRKX (Homo sapiens); conditions: at 1 µM
# [10] = biological target: Rho-associated protein kinase 1 (Homo sapiens) (UniProt Q13464); conditions: at 0.1 µM
# Sequence of Rho-associated protein kinase 1 (Homo sapiens) (Q13464 2-1354 limits assumed): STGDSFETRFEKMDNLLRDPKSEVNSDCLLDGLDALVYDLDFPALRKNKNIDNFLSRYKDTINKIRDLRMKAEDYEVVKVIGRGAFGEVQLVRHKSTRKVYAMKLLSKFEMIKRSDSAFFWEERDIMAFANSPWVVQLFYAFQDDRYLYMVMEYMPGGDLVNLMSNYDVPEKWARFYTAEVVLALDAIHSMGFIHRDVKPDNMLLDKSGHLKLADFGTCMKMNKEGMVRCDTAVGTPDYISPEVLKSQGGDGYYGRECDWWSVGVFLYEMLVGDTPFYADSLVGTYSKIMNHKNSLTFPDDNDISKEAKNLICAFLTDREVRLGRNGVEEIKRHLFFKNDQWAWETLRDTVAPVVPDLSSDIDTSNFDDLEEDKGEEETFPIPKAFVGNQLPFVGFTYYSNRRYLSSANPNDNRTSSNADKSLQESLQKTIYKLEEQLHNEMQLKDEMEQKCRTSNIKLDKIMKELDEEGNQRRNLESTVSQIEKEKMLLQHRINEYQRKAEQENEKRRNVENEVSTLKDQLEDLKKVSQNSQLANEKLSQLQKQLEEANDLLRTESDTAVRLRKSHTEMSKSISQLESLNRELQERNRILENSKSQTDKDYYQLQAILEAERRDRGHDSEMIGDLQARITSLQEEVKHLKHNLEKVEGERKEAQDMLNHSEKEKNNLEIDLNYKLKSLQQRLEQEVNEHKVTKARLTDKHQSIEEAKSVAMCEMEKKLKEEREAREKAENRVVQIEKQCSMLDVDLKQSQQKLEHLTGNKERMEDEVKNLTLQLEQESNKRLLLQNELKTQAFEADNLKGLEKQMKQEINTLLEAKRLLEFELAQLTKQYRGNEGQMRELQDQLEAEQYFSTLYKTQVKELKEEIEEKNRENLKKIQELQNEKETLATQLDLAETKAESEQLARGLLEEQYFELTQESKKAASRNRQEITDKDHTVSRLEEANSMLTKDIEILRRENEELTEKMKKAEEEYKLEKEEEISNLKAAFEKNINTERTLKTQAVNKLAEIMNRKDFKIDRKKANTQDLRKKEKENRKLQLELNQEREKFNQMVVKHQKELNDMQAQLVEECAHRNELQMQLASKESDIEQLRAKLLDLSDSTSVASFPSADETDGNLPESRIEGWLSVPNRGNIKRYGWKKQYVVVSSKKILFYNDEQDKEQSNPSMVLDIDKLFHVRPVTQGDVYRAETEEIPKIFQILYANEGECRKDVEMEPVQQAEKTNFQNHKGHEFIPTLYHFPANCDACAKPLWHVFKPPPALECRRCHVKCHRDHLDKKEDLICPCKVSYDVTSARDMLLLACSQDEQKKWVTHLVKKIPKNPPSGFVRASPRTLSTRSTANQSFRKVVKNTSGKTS
# [11] = biological target: Rho-associated protein kinase 1 (Homo sapiens) (UniProt Q13464); conditions: at 1 µM
# [12] = biological target: Rho-associated protein kinase 2 (Homo sapiens) (UniProt O75116); conditions: at 0.1 µM
# Sequence of Rho-associated protein kinase 2 (Homo sapiens) (O75116 whole entry, looked up): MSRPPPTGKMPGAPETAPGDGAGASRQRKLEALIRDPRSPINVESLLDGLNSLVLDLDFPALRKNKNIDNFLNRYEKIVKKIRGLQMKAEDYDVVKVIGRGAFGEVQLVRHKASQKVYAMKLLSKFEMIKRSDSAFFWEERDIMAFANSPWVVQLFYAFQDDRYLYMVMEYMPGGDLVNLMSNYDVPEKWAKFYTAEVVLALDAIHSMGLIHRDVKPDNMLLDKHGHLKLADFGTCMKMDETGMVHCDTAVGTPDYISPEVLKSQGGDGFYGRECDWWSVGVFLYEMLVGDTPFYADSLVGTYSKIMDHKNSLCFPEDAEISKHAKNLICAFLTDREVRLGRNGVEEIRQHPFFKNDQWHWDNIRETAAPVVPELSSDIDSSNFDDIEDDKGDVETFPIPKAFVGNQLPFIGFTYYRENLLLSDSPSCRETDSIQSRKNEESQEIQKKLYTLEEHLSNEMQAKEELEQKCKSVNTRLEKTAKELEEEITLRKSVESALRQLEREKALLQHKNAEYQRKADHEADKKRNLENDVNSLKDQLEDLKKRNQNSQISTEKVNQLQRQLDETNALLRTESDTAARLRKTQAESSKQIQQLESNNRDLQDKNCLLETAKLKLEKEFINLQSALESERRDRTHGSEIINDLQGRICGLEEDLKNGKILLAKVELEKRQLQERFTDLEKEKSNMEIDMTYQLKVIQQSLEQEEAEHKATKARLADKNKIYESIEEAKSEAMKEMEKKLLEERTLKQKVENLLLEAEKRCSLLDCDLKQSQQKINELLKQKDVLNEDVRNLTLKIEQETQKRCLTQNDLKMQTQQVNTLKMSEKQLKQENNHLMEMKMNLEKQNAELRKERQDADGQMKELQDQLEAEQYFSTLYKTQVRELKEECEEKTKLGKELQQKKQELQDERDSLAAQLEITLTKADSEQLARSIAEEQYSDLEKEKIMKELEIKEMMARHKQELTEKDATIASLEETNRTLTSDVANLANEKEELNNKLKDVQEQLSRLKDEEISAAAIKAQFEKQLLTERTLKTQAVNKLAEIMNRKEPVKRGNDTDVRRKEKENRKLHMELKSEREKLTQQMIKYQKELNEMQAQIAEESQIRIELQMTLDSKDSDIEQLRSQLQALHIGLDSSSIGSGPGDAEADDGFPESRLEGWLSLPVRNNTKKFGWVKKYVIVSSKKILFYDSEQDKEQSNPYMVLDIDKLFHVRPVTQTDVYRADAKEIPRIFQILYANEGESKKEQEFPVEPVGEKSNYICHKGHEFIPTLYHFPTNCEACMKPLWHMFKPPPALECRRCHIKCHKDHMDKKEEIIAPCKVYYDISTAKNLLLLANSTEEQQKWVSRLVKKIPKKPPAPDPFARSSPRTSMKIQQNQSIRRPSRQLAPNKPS
# [13] = biological target: Rho-associated protein kinase 2 (Homo sapiens) (UniProt O75116); conditions: at 1 µM
# [14] = biological target: Ribosomal protein S6 kinase alpha-1 (Homo sapiens) (UniProt Q15418); conditions: at 0.1 µM
# [15] = biological target: Ribosomal protein S6 kinase alpha-1 (Homo sapiens) (UniProt Q15418); conditions: at 1 µM
# [16] = biological target: Ribosomal protein S6 kinase alpha-3 (Homo sapiens) (UniProt P51812); conditions: at 0.1 µM
# Sequence of Ribosomal protein S6 kinase alpha-3 (Homo sapiens) (P51812 whole entry): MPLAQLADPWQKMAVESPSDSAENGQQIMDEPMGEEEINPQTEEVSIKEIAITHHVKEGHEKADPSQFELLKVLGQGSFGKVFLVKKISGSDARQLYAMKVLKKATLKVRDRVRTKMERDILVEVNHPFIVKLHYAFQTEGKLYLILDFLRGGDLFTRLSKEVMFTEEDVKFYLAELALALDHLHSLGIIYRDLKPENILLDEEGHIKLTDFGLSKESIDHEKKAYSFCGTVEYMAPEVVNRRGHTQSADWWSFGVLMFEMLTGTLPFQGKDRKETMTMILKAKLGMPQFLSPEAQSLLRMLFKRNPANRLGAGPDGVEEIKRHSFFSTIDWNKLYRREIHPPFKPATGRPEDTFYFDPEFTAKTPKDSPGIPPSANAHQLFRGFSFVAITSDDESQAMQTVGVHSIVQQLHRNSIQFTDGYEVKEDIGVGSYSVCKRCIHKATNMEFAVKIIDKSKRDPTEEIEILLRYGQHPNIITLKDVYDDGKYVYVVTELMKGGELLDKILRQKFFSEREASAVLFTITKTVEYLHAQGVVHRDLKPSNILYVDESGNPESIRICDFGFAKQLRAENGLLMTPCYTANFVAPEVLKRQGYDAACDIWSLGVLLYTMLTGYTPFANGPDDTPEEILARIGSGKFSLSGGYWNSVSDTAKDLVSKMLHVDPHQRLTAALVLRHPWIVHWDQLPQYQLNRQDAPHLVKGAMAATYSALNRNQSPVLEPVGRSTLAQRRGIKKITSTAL
# [17] = biological target: Ribosomal protein S6 kinase alpha-3 (Homo sapiens) (UniProt P51812); conditions: at 1 µM
# [18] = biological target: Ribosomal protein S6 kinase alpha-2 (Homo sapiens) (UniProt Q15349); conditions: at 0.1 µM
# Sequence of Ribosomal protein S6 kinase alpha-2 (Homo sapiens) (Q15349 whole entry): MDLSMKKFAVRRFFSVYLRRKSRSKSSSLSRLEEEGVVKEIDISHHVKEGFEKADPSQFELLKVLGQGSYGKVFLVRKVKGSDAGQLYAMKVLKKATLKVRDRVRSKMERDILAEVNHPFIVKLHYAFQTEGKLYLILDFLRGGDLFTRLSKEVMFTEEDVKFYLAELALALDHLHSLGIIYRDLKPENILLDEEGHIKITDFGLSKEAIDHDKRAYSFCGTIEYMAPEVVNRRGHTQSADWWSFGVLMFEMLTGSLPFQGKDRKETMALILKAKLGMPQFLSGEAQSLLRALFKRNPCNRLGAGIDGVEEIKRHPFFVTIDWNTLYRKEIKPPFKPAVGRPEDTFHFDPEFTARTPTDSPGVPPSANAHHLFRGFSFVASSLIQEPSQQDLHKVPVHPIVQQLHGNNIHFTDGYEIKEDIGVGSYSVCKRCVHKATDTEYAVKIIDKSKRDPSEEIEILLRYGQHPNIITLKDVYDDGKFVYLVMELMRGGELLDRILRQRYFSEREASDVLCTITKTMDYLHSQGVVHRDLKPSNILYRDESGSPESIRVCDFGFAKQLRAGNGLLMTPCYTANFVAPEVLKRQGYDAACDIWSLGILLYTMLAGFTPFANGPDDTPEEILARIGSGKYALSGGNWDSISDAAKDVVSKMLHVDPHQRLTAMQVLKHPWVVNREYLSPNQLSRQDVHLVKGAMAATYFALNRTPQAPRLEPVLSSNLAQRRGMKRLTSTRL
# [19] = biological target: Ribosomal protein S6 kinase alpha-2 (Homo sapiens) (UniProt Q15349); conditions: at 1 µM
# [20] = biological target: Ribosomal protein S6 kinase alpha-6 (Homo sapiens) (UniProt Q9UK32); conditions: at 0.1 µM;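 further: reported value is the mean inhibition of RSK4, from the GSK PKIS kinase inhibitor screen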
# Sequence of Ribosomal protein S6 kinase alpha-6 (Homo sapiens) (Q9UK32 whole entry): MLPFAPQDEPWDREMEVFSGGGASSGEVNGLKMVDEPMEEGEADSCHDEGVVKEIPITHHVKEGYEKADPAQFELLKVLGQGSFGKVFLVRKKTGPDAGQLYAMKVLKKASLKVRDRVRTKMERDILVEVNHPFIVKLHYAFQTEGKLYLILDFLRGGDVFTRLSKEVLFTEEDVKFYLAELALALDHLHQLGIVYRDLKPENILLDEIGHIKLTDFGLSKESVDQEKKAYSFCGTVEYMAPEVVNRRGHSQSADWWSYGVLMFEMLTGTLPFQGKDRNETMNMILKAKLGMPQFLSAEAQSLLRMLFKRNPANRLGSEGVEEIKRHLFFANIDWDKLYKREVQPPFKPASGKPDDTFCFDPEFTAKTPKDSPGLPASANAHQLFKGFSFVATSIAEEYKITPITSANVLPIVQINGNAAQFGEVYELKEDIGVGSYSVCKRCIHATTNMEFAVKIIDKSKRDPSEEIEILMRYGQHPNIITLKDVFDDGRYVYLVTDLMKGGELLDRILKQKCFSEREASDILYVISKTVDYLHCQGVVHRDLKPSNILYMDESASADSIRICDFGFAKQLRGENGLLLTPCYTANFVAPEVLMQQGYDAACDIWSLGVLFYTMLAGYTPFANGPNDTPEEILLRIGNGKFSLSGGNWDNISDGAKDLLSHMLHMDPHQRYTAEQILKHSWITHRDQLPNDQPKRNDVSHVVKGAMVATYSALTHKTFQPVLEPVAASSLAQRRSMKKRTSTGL
structure (smiles),measurement,setting,value
COc1ccc(-c2cc(-c3c[nH]nc3-c3ccccn3)ccn2)cc1,inhibition,[1],44.8%
same,inhibition,[2],7.96%
same,inhibition,[3],27.2%
same,inhibition,[4],1.9%
same,inhibition,[5],5.45%
same,inhibition,[6],3.27%
same,inhibition,[7],4.61%
same,inhibition,[8],2.8%
same,inhibition,[9],6.17%
same,inhibition,[10],1.04%
same,inhibition,[11],4.3%
same,inhibition,[12],4.88%
same,inhibition,[13],7.92%
same,inhibition,[14],2.73%
same,inhibition,[15],6.34%
same,inhibition,[16],1.84%
same,inhibition,[17],4.06%
same,inhibition,[18],2.82%
same,inhibition,[19],4.07%
same,inhibition,[20],1.53%
CCn1c(-c2nonc2N)nc2cnc(Oc3cccc(NC(=O)c4ccc(N(C)C)cc4)c3)cc21,inhibition,[1],5.77%
same,inhibition,[2],1.61%
same,inhibition,[3],2.97%
same,inhibition,[4],56.1%
same,inhibition,[5],73%
same,inhibition,[6],21.7%
same,inhibition,[7],60.8%
same,inhibition,[8],12.9%
same,inhibition,[9],55.8%
same,inhibition,[10],85.5%
same,inhibition,[11],87.1%
same,inhibition,[12],85.5%
same,inhibition,[13],86%
same,inhibition,[14],26.1%
same,inhibition,[15],68.3%
same,inhibition,[16],12.7%
same,inhibition,[17],52.8%
same,inhibition,[18],17.4%
same,inhibition,[19],63.6%
same,inhibition,[20],2.31%
CCN(CC)S(=O)(=O)c1ccc(OC)c(Nc2ncc(-c3ccccc3)o2)c1,inhibition,[1],1.51%
same,inhibition,[2],-0.55%
same,inhibition,[3],0.06%
same,inhibition,[4],0.75%
same,inhibition,[5],0.61%
same,inhibition,[6],0.25%
same,inhibition,[7],0.95%
same,inhibition,[8],0.38%
same,inhibition,[9],0.62%
same,inhibition,[10],0.86%
same,inhibition,[11],2.02%
same,inhibition,[12],1.64%
same,inhibition,[13],2.3%
same,inhibition,[14],0.82%
same,inhibition,[15],5.22%
same,inhibition,[16],0.74%
same,inhibition,[17],-0.03%
same,inhibition,[18],0.64%
same,inhibition,[19],1.51%
same,inhibition,[20],1.64%
c1ccc(COc2ccc(Nc3ncnc4ccc(-c5ccco5)cc34)cc2)cc1,inhibition,[1],2.58%
same,inhibition,[2],1.12%
same,inhibition,[3],1.43%
same,inhibition,[4],-0.44%
same,inhibition,[5],0.71%
same,inhibition,[6],0.02%
same,inhibition,[7],1.35%
same,inhibition,[8],2.22%
same,inhibition,[9],0.89%
same,inhibition,[10],0.21%
same,inhibition,[11],-0.24%
same,inhibition,[12],1.39%
same,inhibition,[13],0.1%
same,inhibition,[14],-0.1%
same,inhibition,[15],1.39%
same,inhibition,[16],2.07%
same,inhibition,[17],2.71%
same,inhibition,[18],1.13%
same,inhibition,[19],0.34%
same,inhibition,[20],0.12%
CCn1c(-c2nonc2N)nc2c(C#CC(C)(C)O)nc(OC[C@H](N)c3ccccc3)cc21,inhibition,[1],25.6%
same,inhibition,[2],5.89%
same,inhibition,[3],28.6%
same,inhibition,[4],23.8%
same,inhibition,[5],71.3%
same,inhibition,[6],56.9%
same,inhibition,[7],78.8%
same,inhibition,[8],84.2%
same,inhibition,[9],87.1%
same,inhibition,[10],2.85%
same,inhibition,[11],24.7%
same,inhibition,[12],9.12%
same,inhibition,[13],51.3%
same,inhibition,[14],3.36%
same,inhibition,[15],12.8%
same,inhibition,[16],1.74%
same,inhibition,[17],14.5%
same,inhibition,[18],3.19%
same,inhibition,[19],10.7%
same,inhibition,[20],1.53%
Cc1ccc2c(-c3ccnc(Nc4ccccc4)n3)c(-c3ccc(F)cc3)nn2n1,inhibition,[1],87%
same,inhibition,[2],18.6%
same,inhibition,[3],80.7%
same,inhibition,[4],1.32%
same,inhibition,[5],2.92%
same,inhibition,[6],3.01%
same,inhibition,[7],2.49%
same,inhibition,[8],1.83%
same,inhibition,[9],-0.36%
same,inhibition,[10],1.01%
same,inhibition,[11],1.37%
same,inhibition,[12],2.77%
same,inhibition,[13],2.45%
same,inhibition,[14],1.84%
same,inhibition,[15],4.63%
same,inhibition,[16],0.24%
same,inhibition,[17],0.63%
same,inhibition,[18],2.02%
same,inhibition,[19],2.16%
same,inhibition,[20],0.84%
